Compound activity (PubChem BioAssay)
TEAD-YAP block: TEAD-YAP interaction inhibition; HEK-TIYL cells, TEAD-Gal4/YAP UAS-luciferase luminescence; inhibition, % at 9.12 µM; 1.4% of 640,000 active; AID 1259422; in the data active means inhibition above about 32%
FBW7 act: human FBW7 E3 ligase activation, primary screen | Q969H0 | AlphaScreen FBW7–phospho-cyclin E peptide binding, activator screen | normalized activity (activation), % at 26.1 µM | 0.13% of 650,000 active | AID 1259310; in the data active means normalized activity above about 1.9%;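 further: purified mutant Fbw7 with reduced substrate affinity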
GPR151 ag: activates the human receptor GPR151; 1% of 650,000 active; PathHunter beta-arrestin GPR151 cells, luminescence; activation, % at 11.2 µM; Q8TDV0; in the data active means activation above about 4.9%
Target sequence (Q8TDV0 whole entry, looked up): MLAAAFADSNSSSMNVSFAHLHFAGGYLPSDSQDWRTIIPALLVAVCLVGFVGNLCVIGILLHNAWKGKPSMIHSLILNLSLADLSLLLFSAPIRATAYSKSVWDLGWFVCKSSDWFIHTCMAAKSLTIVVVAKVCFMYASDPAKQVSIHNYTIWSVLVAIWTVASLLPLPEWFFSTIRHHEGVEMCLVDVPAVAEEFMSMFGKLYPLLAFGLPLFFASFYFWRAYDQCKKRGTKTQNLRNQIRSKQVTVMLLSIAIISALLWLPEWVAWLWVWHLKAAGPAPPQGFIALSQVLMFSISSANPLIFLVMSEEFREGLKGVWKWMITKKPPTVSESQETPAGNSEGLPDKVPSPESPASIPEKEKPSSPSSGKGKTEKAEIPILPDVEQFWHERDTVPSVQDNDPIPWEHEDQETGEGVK
MITF primary: inhibitors of human MITF. O75030. AlphaScreen MITF homodimerization, bead proximity signal. inhibition, % at 2.6 µM. 0.91% of 650,000 active. AID 1259374; in the data active means inhibition above about 50%
GPR151 conf act: human GPR151 activation, confirmation screen; shares compounds with GPR151 ag; GPR151 PathHunter beta-arrestin cells, luminescence, 90 min; % of EA-reagent control over plate median; activation, % at 11.2 µM; 6,700 tested, under 10 active; AID 1508609;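 active means mean percent activation across replicates above the confirmation screen cutoff of 4.91%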
GPR119 ag: activates human GPR119 in a GPR151 counter-screen; shares compounds with GPR151 ag; GPR119 PathHunter beta-arrestin cells, luminescence, 90 min; 0 = compound-well median, 100 = enzyme-acceptor control; activation, % at 11.2 µM; 0.3% of 6,700 active;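 active means mean percent activation in the counterscreen above 29.09%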;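 further: counterscreen on off-target GPR119 to flag nonselective hits from the GPR151 activator screen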
A number is an active result; 0 = inactive; - = no result given; ! = repeats disagree. The list is not random: actives were taken first. Their share in the collection is about 3.5%.

SMILES	TEAD-YAP block	FBW7 act	GPR151 ag	MITF primary	GPR151 conf act	GPR119 ag
O=S(=O)(c1ccc(Nc2nc3ccccc3n3nnnc23)cc1)N1CCOCC1	0	0	5.1	0	0	0
Cc1nnc(-c2ccccc2)c(=O)n1/N=C/c1ccc2c(c1)OCO2	0	0	8.1	0	0	0
CCN(CC)S(=O)(=O)c1c(C)nn(S(=O)(=O)c2ccc(Cl)cc2)c1C	0	0	0	0	-	-
COc1ccccc1C1NC(=S)NC(C)=C1C(=O)c1ccccc1 (stereo unspecified)	0	0	0	0	-	-
CCOc1ccc2nc(NN)sc2c1	0	0	0	0	-	-
Cc1cccc(NC(=O)Nc2ccc(NC(=O)Nc3cccc(C)c3)cc2)c1	0	0	0	0	-	-
S=C(Nc1ccc2c(c1)OCO2)Nc1cnccn1	0	0	5.6	0	0	0
CCN(CC)S(=O)(=O)c1cccc(C(=O)NN)c1	0	0	5.5	0	0	0
O=C(CCc1ccccc1)NC(c1ccc2c(c1)OCO2)c1c(O)ccc2ccccc12 (stereo unspecified)	0	0	0	0	-	-
CCN1CCN(S(=O)(=O)c2c(C)c(C)cc(C)c2C)CC1	0	0	0	0	-	-
COc1cccc(NC(=O)Cn2nc(C)n3cccc3c2=O)c1	0	0	0	0	-	-
O=C(Cn1c(=O)oc2cc(S(=O)(=O)NC3CCCCC3)ccc21)N1CCCCCC1	0	0	0	0	-	-
O=C(CCl)Nc1ccccc1N1CCCCCC1	0	0	0	0	-	-
CC(=O)NC(c1ccc(C)cc1)c1cc([N+](=O)[O-])c2cccnc2c1O (stereo unspecified)	0	0	0	0	-	-
Cc1nc2ccccc2c(=O)n1NC(=O)CN1C(=O)c2ccccc2C1=O	0	0	0	0	-	-
COc1ccc(C(=O)Oc2ccc(NC(=O)Cc3nn(C)c(=O)c4ccccc34)cc2)cc1	0	0	0	0	-	-
O=C(Nc1cccnc1Cl)c1cnn2c(C(F)(F)F)cc(-c3cccs3)nc12	0	0	0	0	-	-
CN1CCC(N(C)Cc2cccc(Cl)c2Cl)CC1	0	0	0	0	-	-
Cc1ccc(C)c(/C=N/Nc2nc(C)cc(=O)[nH]2)c1	0	0	0	0	-	-
CCN(CC)S(=O)(=O)c1ccc2[nH]c3nc(SCC(=O)NC4CCCCC4)nnc3c2c1	0	0	0	0	-	-
CCOc1ccc(C(=O)NCC2CCCN2S(=O)(=O)c2ccccc2)cc1 (stereo unspecified)	0	0	5.6	0	0	0
COc1ccc(Cc2noc(-c3ccc(F)cc3)n2)cc1	0	0	0	0	-	-
Cc1csc(NC(=O)CSc2nc(C3CC3)nc3sc(C)c(C)c23)n1	0	0	6.3	0	0	0
COCCn1c(C)cc(C2=NNC(=Nc3ccccc3)SC2)c1C	57	0	11	0	0	0
COc1ccc(/C=C(\C#N)C(=O)Nc2ccccn2)cc1	0	0	5.1	0	0	0
SMILES	TEAD-YAP block	FBW7 act	GPR151 ag	MITF primary	GPR151 conf act	GPR119 ag
O=C(Oc1ccccc1)c1ccc(NC(=O)c2cc(S(=O)(=O)N3CCOCC3)ccc2Cl)cc1	0	0	0	0	-	-
Cc1ccc(N(CC(O)Cn2nc(C)cc2C)S(=O)(=O)c2ccc([N+](=O)[O-])cc2)cc1 (stereo unspecified)	0	0	4.9	0	0	0
Cc1sc2ncnc(NCCc3ccccc3)c2c1C	0	0	5.4	0	0	0
CCOc1cccc(C(Nc2cccc(C)n2)c2ccc3ccc(C)nc3c2O)c1 (stereo unspecified)	0	0	0	0	-	-
CC(NC(=O)c1ccco1)c1nnc2n1CCN(Cc1ccc3c(c1)CCCN3C)CC2 (stereo unspecified)	0	0	0	0	-	-
COc1ccccc1C(=O)Nc1ccccc1-c1nnn(CC(=O)NCc2ccco2)n1	0	0	5.3	0	0	0
O=C(NC1CCCCC1)c1nn2c(C(F)(F)F)cc(-c3ccccc3)nc2c1Br	0	0	5.0	0	0	0
CCCC(C)NC(=O)Cc1ccccc1OC (stereo unspecified)	0	0	0	0	-	-
CCCCNC(=S)NNC(=O)C(=O)NNC(=S)NCCCC	0	0	6.4	0	0	0
CN1Cc2cccc(Nc3cc(Nc4cccc5c4C(=O)N(C)C5)c(C(F)(F)F)cn3)c2C1=O	0	0	0	0	-	-
Cc1ccc(NC(=O)C2C3C=CC4(O3)C2C(=O)N(Cc2cccs2)C4C(=O)NC2CCCCC2)cc1 (stereo unspecified)	0	0	0	0	-	-
Oc1c(C(Nc2ccccn2)c2ccc(OC3CCCC3)cc2)ccc2cccnc12 (stereo unspecified)	0	0	0	0	-	-
Cc1ccc(NC(=O)Cn2nnc(-c3ccccc3NC(=O)c3cccc(C)c3)n2)cc1	0	0	5.0	0	0	0
COc1cc(C=O)ccc1OCC(=O)Nc1ccccc1C(=O)c1ccccc1	0	0	5.8	0	0	0
Cc1cccc(Nc2nc3nonc3n3cnnc23)c1C	0	0	5.8	0	0	0
O=C(NCc1ccc2c(c1)OCO2)c1ccc2c(c1)C(=O)N(C1CCCCC1)C2=O	0	0	0	0	-	-
Cc1cccc(/C=C2\N=C(c3ccccc3C)OC2=O)c1	0	0	0	0	-	-
CCC1=NN(C(=O)Cc2ccccc2)C(O)(c2ccccc2)C1 (stereo unspecified)	0	0	6.9	0	0	0
COc1cccc(C(=O)COC(=O)c2ccc3c(c2)OCO3)c1	0	0	5.3	0	0	0
COc1ccc(COC(=O)C2=C(C)NC3=C(C(=O)CC(C)(C)C3)C2c2ccc(O)c(OC)c2)cc1 (stereo unspecified)	0	0	0	0	-	-
CC1=C/C(=N/Nc2nc3ccccc3[nH]2)CC(C)(C)C1	0	0	0	0	-	-
COc1cc2nc(Nc3ccc4ncccc4c3)nc(Nc3ccc4c(c3)OCO4)c2cc1OC	0	0	7.7	0	0	0
CC(=O)c1ccc(OC(C)C)c(CSC(=N)N)c1	0	0	6.5	0	0	0
COc1cc([N+](=O)[O-])ccc1NC(=O)COC(=O)C(CC(C)C)NC(N)=O (stereo unspecified)	0	0	5.3	0	0	0
O=C(O)c1cc(N2C(=O)C3C4C=CC(C4=C(c4ccccc4)c4ccccc4)C3C2=O)ccc1Cl (stereo unspecified)	0	0	5.1	0	0	0
COCc1ccc(CN2CCCC(CNS(=O)(=O)c3ccc(OC)cc3)C2)o1 (stereo unspecified)	0	0	4.9	0	0	0
CCN(CC)c1ncccc1C(=O)N1CCCCC1	0	0	0	0	-	-
CCCN(CCC)CCN1C(=O)C2C(C(=O)Nc3ccc(F)c(Cl)c3)C3C=CC2(O3)C1C(=O)NC1CCCC(C)C1C (stereo unspecified)	0	0	6.9	0	0	0
